CYP2C9 act: activators of human CYP2C9. P11712. recombinant CYP2C9, luciferin-H conversion, luminescence; active compounds read high; factor 1 = untreated enzyme, 0 = blocked. activation factor at 5 µM. 96,000 compounds, 1.4% hits;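 active = activation factor of 2 or more for CYP2C9 at a 5 µM dose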;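 also: 0 = sulfaphenazole-blocked wells and 1 = vehicle-only wells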
CYP2C19 activ: increases human CYP2C19 enzyme activity; P33261; recombinant CYP2C19, luciferin-H EGE luminescence; active compounds read high; 0 = fully inhibited enzyme, 1 = untreated enzyme; activation factor at 5 µM; 96,000 tested, under 10 active;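 active = activation factor of at least 2 at 5 µM in the primary screen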;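 also: 0 = wells with 2.5 mM tranylcypromine and 1 = vehicle-only wells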
Target sequence (P33261 whole entry, looked up): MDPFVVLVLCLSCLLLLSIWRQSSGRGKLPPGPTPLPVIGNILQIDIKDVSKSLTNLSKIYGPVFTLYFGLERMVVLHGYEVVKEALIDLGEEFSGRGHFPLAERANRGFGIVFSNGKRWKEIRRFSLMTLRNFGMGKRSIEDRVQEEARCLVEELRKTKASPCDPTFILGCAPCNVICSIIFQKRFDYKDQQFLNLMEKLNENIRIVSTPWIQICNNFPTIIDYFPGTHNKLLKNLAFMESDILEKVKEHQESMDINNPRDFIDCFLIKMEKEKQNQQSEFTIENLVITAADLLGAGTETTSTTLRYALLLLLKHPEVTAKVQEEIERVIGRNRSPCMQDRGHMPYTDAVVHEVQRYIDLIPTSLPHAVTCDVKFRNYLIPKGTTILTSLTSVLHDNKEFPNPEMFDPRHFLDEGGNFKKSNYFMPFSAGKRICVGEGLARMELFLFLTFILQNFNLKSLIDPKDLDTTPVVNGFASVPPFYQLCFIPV
Cav32 inh: human Cav3.2 channel inhibition, primary screen; 100,000 compounds, 4% hits; Cav3.2-expressing cells, Fluo-4 calcium fluorescence FDSS; active compounds read low; B-score at 10 µM;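 active = single-dose well whose peak fluorescence ratio is a statistical outlier from its plate by either plate-standardised score or position-corrected B-score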
CYP2C9 inhib: human CYP2C9 inhibition; P11712; CYP2C9 Supersomes, luciferin-H conversion, luminescence; inhibition, % at 5 µM; 96,000 compounds, 20% hits; AID 777;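 active = blocking of liver enzyme CYP2C9 beyond about 50% at 5 µM, limit read from the data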
CYP2C19 inh: human CYP2C19 inhibition. P33261. CYP2C19 Supersomes, luciferin-H EGE luminescence, 30 min. inhibition, % at 5 µM. 96,000 compounds, 21% hits. AID 778;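 active = CYP2C19 inhibition above a set limit at 5 µM in the primary screen, cut at about 50% in these data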;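 also: plate controls were negative control wells for no effect and 2.5 mM tranylcypromine positive control for full effect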
The depositor's hits bear a star; nt = no result given. The list is not random: actives were taken first. Their share in the collection is about 27%.

SMILES	CYP2C9 act	CYP2C19 activ	Cav32 inh	CYP2C9 inhib	CYP2C19 inh
COc1cc2[nH]c(=O)n(CCCCCC(=O)N3CCN(c4ccccn4)CC3)c(=O)c2cc1OC	0.6	0.7	0.43	38	32
CCCCNS(=O)(=O)c1ccc2nc(SCC(=O)N3CC(C)OC(C)C3)[nH]c2c1 (stereo unspecified)	0.4	0.6	0.73	55*	42
Cc1cc(Cl)c(S(=O)(=O)N2CCCC2)cc1OCC(=O)NC1CCCCC1	0.2	0	2.2	77*	95*
CCOC(=O)c1ccc(NC(=S)NCCCN2CCCCC2)cc1	0.9	1	-0.15	15	2
COC(=O)C1=C(N)Oc2cc(C)n(Cc3cccnc3)c(=O)c2C1c1ccc(OC)c(OC)c1 (stereo unspecified)	0.5	0.5	nt	48	46
Cc1nnc(SCCn2c(N3CC(C)CC(C)C3)nc3c2c(=O)n(C)c(=O)n3C)s1 (stereo unspecified)	0.8	0.8	1.2	20	17
COc1ccccc1CNC(=O)C(C)NS(=O)(=O)c1ccc(C)cc1 (stereo unspecified)	2.1*	0.8	0.49	-108	20
CNC(=O)c1sccc1SCc1ccc(Cl)cc1Cl	0.6	0.2	-2.4	38	75*
COc1cc(C(=O)Sc2ccc(C)cc2)cc(OC)c1OC	0.9	0.8	nt	7	19
S=c1[nH]c2cc(Cl)ccc2s1	0.8	0.9	-2	17	7
COc1cccc(C(=O)CN(C(=O)c2ccc(Cl)c(Cl)c2)N2C(=O)c3ccccc3C2=O)c1	0.6	0.7	-2.9	41	30
CN(Cc1ccccc1)C(=O)CNC(=O)Cn1cnc2ccccc2c1=O	0.8	1	0.85	16	-3
CCN1C(=O)/C(=C/N(C)c2ccccc2)OC1=S	0.5	0.2	-0.11	53*	79*
O=C(Nc1cccc(F)c1)N(Cc1ccc(Cl)cc1)CC(O)C(F)(F)F (stereo unspecified)	0.5	0.5	-7.2*	50	47
CCC(C)(C)C1CCc2c(sc(NC(=O)c3ccoc3C)c2C(N)=O)C1 (stereo unspecified)	1.2	1	-0.16	-16	-4
Cc1nn(C2CCS(=O)(=O)C2)c(Cl)c1/C=C/C(=O)OCC(=O)Nc1ccccc1OC(F)F (stereo unspecified)	0.3	0.3	0.052	69*	67*
O=C(CN1C(=O)C2CCCN2c2ncc(Cl)cc21)NCc1ccc2c(c1)OCO2 (stereo unspecified)	0.8	0.6	nt	16	40
COc1cc(C)nc(NC(=O)COc2ccc(Cl)cc2C)n1	1	0.7	0.65	-3	34
CC(C)c1ccc(CNc2cc(N3CCCC3)ccc2[N+](=O)[O-])cc1	0.5	0.7	-1.3	53*	30
Cc1nc2c(ccc3nc(NC(=O)c4ccc5c(c4)OCCO5)sc32)s1	0.4	0.8	-0.21	63*	15
CCOc1ccccc1Cn1c(=O)oc2ccc(C)cc21	nt	nt	-4.7*	nt	nt
N#Cc1nc(-c2ccc(F)cc2)oc1N1CCCC1	1.3	0.8	nt	-33	15
Cc1csc(NC(=O)CSc2nnc(-c3ccoc3C)n2CCc2ccccc2)n1	0.4	0.5	-3.8	57*	47
CCCCCOC(=O)C1=C(C)Nc2ncnn2C1c1cccs1 (stereo unspecified)	0.6	0.2	-0.72	39	78*
Cc1[nH]c(=O)[nH]c(=O)c1S(=O)(=O)NCCOC12CC3CC(CC(C3)C1)C2	1	1	-0.028	3	-2
SMILES	CYP2C9 act	CYP2C19 activ	Cav32 inh	CYP2C9 inhib	CYP2C19 inh
Cc1cc(C(=O)O)c2ccccc2n1	0.9	1.1	-0.59	10	-10
Cc1ccc(SC(CC(=O)c2ccc(C)cc2)C(=O)O)cc1 (stereo unspecified)	0.1	0.6	0.68	95*	45
CCC(C)N1C(=O)CCC1C(=O)O (stereo unspecified)	1.1	1.2	-1.4	-7	-18
Cc1ccc(-c2cc(C(=O)N/N=C/c3c(C)nn(-c4ccccc4)c3C)[nH]n2)cc1	0.8	0.7	nt	25	29
CCOC(=O)C1CCN(C(=O)Cc2c(C(=O)O)n(CC)c3ccccc23)CC1	1	1.1	1	1	-8
CCC(C)(C)NC(=O)C(c1ccc(F)cc1)N(Cc1ccco1)C(=O)c1cnccn1 (stereo unspecified)	1.1	1.1	-0.34	-9	-6
